This passage reports inhibition results from PubChem BioAssay AID651821 (The Scripps Research Institute Molecular Screening Center, 2012).

What is called inhibition is the drop in the measured response relative to a control, in per cent.

The campaign covered roughly 370,000 compounds. About 4,700 (1.3%) were called active. The entries come from a sample that favours actives as a whole. A number with no mark means an inactive call.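 How the source made its calls: active means inhibition above the plate cutoff, the mean of all test compounds on that plate plus 3 SD (cut at about 35% in these data); inactive means the rest.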

The nature of this test: small molecules binding CAG repeat RNA – biochemical, fluorescence, primary screen (AID 651821).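 Further: 0% = DMSO alone and 100% = 100 µM mitoxantrone as full dye displacement; higher means more dye released from RNA so lower well fluorescence.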 As to conditions: r(CAG) RNA repeat, TO-PRO-1 dye displacement fluorescence; at 3 µM; active compounds read high.
As for `N#CCC[C@H]1CC[C@]2(CCCN(Cc3ccc(Cl)cc3)C2)O1`, the inhibition was 1.52%.
For `Cn1c(CNc2nc(-c3ccccc3)cs2)nnc1SCC(=O)c1ccccc1`, the inhibition was 8.83%.
For the compound `CCOc1ccc(N/C(N)=N/c2nc(C)c(C)c(=O)[nH]2)cc1`, the inhibition is 1.99%.
As to `CC(C)CNc1cccc2c1S(=O)(=O)N(Cc1cn(Cc3ccccc3C(F)(F)F)nn1)Cc1ccccc1O2`, the inhibition is 7.51%.
`O=C(O)c1cccc(NC(=O)c2cc(-c3cccc(Cl)c3)nc3ccccc23)c1`: the inhibition was 49.4% (active).
Regarding `Cc1ccc(-n2c(SCC(=O)Nc3ccc(S(=O)(=O)Nc4nccs4)cc3)nnc2-c2ccccn2)cc1`, the inhibition is 69.8% (active).
In the case of `CCC1CCCCN1C(=S)NC(=O)c1ccco1` (stereo not drawn) it was 0.91%; in that of `C[C@H]1CCC/C=C/C(=O)c2c(O)cc(O)cc2CC(=O)O1`, 6.03%; in that of `O=C(NCCC1=CCCCC1)C1CCN(S(=O)(=O)c2ccc(Cl)s2)CC1`, 1%.
With `Cc1c(-c2ccccc2)n[nH]c1C(=O)N=Nc1c(O)[nH]c2ccccc12`, the inhibition is 36.8% (active).
As for `CCc1nnc(NC(=O)[C@@H](NC(=O)c2cccc(C)c2)C(C)C)s1`, the inhibition was 2.27%.
In the case of `O=C1/C(=C/c2cccs2)SC(=S)N1C1CCS(=O)(=O)C1` (stereo not drawn), the inhibition is -0.31%.
In the case of `C=CCN1C(=O)[C@@H](CC(=O)N2CCN(C(=O)OCC)CC2)[C@]2(C(=O)OCC)CCCCC/C=C/12`, the inhibition is 1.94%.
With `CCCCCN1CCCCC(NC(=O)C(C)CCC)C1=O` (stereo not drawn), the inhibition is -0.91%.
In the case of `CCCCCC(O)c1cccc(OCc2ccc3ccccc3n2)c1` (stereo not drawn) it was 1.42%.
`O=C(Nc1nncs1)c1ccccc1NS(=O)(=O)c1cccs1`: the inhibition was 36.4% (active).
Turning to `CCOC(=O)c1c(-c2ccc(C)cc2C)csc1NC(=O)CSc1nnnn1C`, the inhibition is 1.95%.
In the case of `COCC(C)NC(=O)COc1nncc2ccccc12` (stereo not drawn) it was -0.71%; in that of `Cc1ccc(C(=O)Oc2coc(CSc3nnc(NC(=O)c4cccs4)s3)cc2=O)cc1C`, 68.7% (active).
Regarding `COc1ccc(C(=O)CSc2nnc(-c3cnccn3)n2-c2ccc(C)cc2)cc1`, the inhibition was 4.26%.
In the case of `CCOC(=O)CNC(=O)N(C)[C@H]1C[C@H]2c3[nH]c4c(-c5ccc6c(c5)OCO6)cccc4c3CCN2C(=O)[C@H]1[C@H](C)O` it was 9.34%; in that of `CN1CCN(S(=O)(=O)c2cccc(C(=O)Nc3cccc(S(N)(=O)=O)c3)c2)CC1`, 1.84%; in that of `CC(=O)Nc1ccc(S(=O)(=O)Nc2nc(-c3ccc(C(C)(C)C)cc3)cs2)cc1`, 66.5% (active).
In the case of `O=C(Nc1c(-c2ccccc2)nc2c(Br)cc(Br)cn12)c1ccco1` it was 7.88%.
In the case of `CC(NCc1ccco1)C(=O)N1CCCCC1` (stereo not drawn), the inhibition is 2.88%.
`Cc1ccc(-n2c(COc3ccccc3)nnc2SCC(=O)Nc2ccc3c(c2)OCCO3)cc1`: the inhibition was 7.21%.
To `O=S1(=O)CC(N2CCN(CCO)CC2)CN1Cc1cn(Cc2cccc(Cl)c2)nn1` (stereo not drawn) belongs 1.81%; to `O=C(Nc1nnc(-c2ccccc2)o1)c1cc(-c2cccs2)nc2ccccc12`, 56.2% (active).
To `O=C(CCN1CCCCC1)N=Nc1c(O)[nH]c2ccccc12` belongs 4.74%; to `O=C(CCCCCN1C(=O)C2C3C=CC(C3)C2C1=O)Nc1ccccc1` (stereo not drawn), -0.35%; to `C=C(C)C#CC(Cc1ccccc1)N(CC1CC1)/C(N)=N/C(=O)OCc1ccccc1` (stereo not drawn), 0.56%.
In the case of `COCC(=O)Nc1cc(C(=O)OC)cc(C(=O)OC)c1` it was -0.01%.
On to `C=CCn1c(SCC(N)=O)nnc1-c1ccccc1OC`, for which the inhibition was 2.58%.
Take `O=C(O)c1c(NC(=O)N2CCCC2)sc2c1CCCC2`: the inhibition was 3.93%.
Turning to `CC(=O)c1ccc(Nc2nc(C(N)c3ccccc3Cl)cs2)cc1` (stereo not drawn), the inhibition is 2.58%.
To `O=C1C=C(c2ccc(Cl)cc2)C(=O)N1Nc1ccccc1` belongs 8.98%.
For `CCC(C)[C@@H](C(=O)OC)N(CCc1cn(Cc2ccccc2)nn1)S(=O)(=O)c1ccccc1Br` (stereo partly drawn), the inhibition is 2.88%.
With `C=CCOC/C=C/C#CCN(CC=C)Cc1ccc(OC)cc1OC`, the inhibition was -2.46%.
Consider `Cc1nc(C(F)(F)F)ccc1C(=O)N1CCC1(C)C(=O)NS(=O)(=O)c1ccccc1` (stereo not drawn), for which the inhibition is 4.76%.
To `O=c1cc(CN2CCN(S(=O)(=O)/C=C/c3ccccc3)CC2)c2ccc(O)cc2o1` belongs 40% (active).
For `CCCCNC(=O)C[C@H]1C(=O)N(Cc2ccc(OC)cc2)C2=CCCC[C@@]21C(=O)OCC`, the inhibition is -0.31%.
As for `CNC(=O)COc1ccc(S(=O)(=O)Nc2ccccc2)cc1`, the inhibition is 0.86%.
For `COC(=O)C1=C(C)N(Cc2ccccc2C(F)(F)F)C(=NCC2CC2)NC1c1cccc(Cl)c1` (stereo not drawn), the inhibition was 2.17%.
As to `CCOC(=O)C1=C(C)NC2=C(C(=O)CC(C)(C)C2)C1c1ccc2c(c1)OCO2` (stereo not drawn), the inhibition was 1.3%.
Take `CO[C@@H]1[C@@H](OC(N)=O)[C@@H](O)C(Oc2ccc3c(O)c(NC(=O)c4ccc(O)c(CC=C(C)C)c4)c(=O)oc3c2C)OC1(C)C` (stereo partly drawn): the inhibition was 49.8% (active).
For `O=C(C1CCCN1S(=O)(=O)c1ccccc1)N1CCc2ccccc2C1` (stereo not drawn), the inhibition was 0.6%.
In the case of `CCOC(=O)[C@]12CCCCC/C=C\1N(Cc1ccc(OC)cc1)C(=O)[C@H]2CC(=O)NCc1ccc(C)o1`, the inhibition is 3.94%.
As to `C[C@@H]1COc2cccc(N3CCCC3)c2S(=O)(=O)N1C`, the inhibition is 1%.
On to `COC(=O)C1CN(CCc2ccccc2)CCS(=O)(=O)N1Cc1cccc(Cl)c1` (stereo not drawn), for which the inhibition was 1.15%.
In the case of `CCOC(=O)[C@]12CCCC3=C1N(CCC3)C(=O)[C@@H](CC(=O)NCc1cccs1)C2`, the inhibition is -1.37%.
For the compound `NC(c1ccccc1)c1csc(NC(=O)Nc2cccc(C(F)(F)F)c2)n1` (stereo not drawn), the inhibition is 42.2% (active).
In the case of `COC(=O)CCCC1=CC2=C(c3ccccc3)C(=O)C(C)(OC(=O)C3CCCC3)C(=O)C2=CN1c1ccc(OC)cc1` (stereo not drawn) it was 6.99%.
In the case of `Nc1[nH]c(C(=O)c2ccc(Br)cc2)c(-c2ccc3c(c2)OCO3)c1C(=O)NCCc1c[nH]c2ccccc12` it was 14.8%.
